PubChem BioAssay (NCI)
This is part of a sample that, as a whole, favours compounds with a hit. Of some 79,000 tested, about 15% had one in any assay. Rule as the data show it: active = growth inhibition above about 70%; inactive = the rest. Where a SMILES comes first, the peptide text is derived from it. The star is where a group is joined. Cbz = O=C(OCc1ccccc1)*

What was measured:
[1] = NCI Yeast Anticancer Drug Screen. Data for the rad50 strain (AID 155);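 also: 0% = growth of vehicle-only cultures of the same strain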; settings: S. cerevisiae rad50 strain growth inhibition; at 50.0 µM; active compounds read high
Method in brief: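 Inhibition values express reduced yeast growth in compound-treated cultures relative to vehicle-treated controls.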

[2] = NCI Yeast Anticancer Drug Screen. Data for the mec2-1 strain (AID 157); settings: S. cerevisiae mec2-1 strain, at 50.0 µM, active compounds read high
Method in brief: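 Cells of the genetically defined mec2-1 yeast strain are incubated with test compound. Inhibition of growth is calculated against vehicle-treated controls.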

[3] = NCI Yeast Anticancer Drug Screen. Data for the sgs1 mgt1 strain (AID 161);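 also: 0% = growth of cultures given vehicle only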; settings: S. cerevisiae sgs1 mgt1 strain, at 50.0 µM, active compounds read high
Method in brief: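 Inhibition of yeast growth, normalised to vehicle-treated controls, is reported for a strain bearing genetic alterations in DNA damage repair.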

[4] = NCI Yeast Anticancer Drug Screen. Data for the cln2 rad14 strain (AID 165);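 also: 0% = growth equal to vehicle treated cultures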; settings: S. cerevisiae cln2 rad14 strain, at 50.0 µM, active compounds read high
Method in brief: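 The screen exposed genetically defined yeast (cln2 rad14) to test compounds and scored growth inhibition relative to vehicle-treated controls.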

[5] = NCI Yeast Anticancer Drug Screen. Data for the bub3 strain (AID 167); settings: S. cerevisiae bub3 mutant strain, at 50.0 µM, active compounds read high
Method in brief: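 Steps: expose the mutant yeast strain to compound; grow alongside vehicle-treated cultures; measure growth; express inhibition against the vehicle cultures.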

[6] = NCI Yeast Anticancer Drug Screen. Data for the mlh1 rad18 strain (AID 175); settings: S. cerevisiae mlh1 rad18 strain growth inhibition; at 50.0 µM; active compounds read high
Method in brief: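 Compound-treated yeast growth, normalised to vehicle controls. Strain bears defined DNA repair mutations.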

Measured: growth inhibition

NC(=O)CC(N)=O
inactive: [1] 6.1% | [2] -5.1% | [3] -2.35% | [4] 9.4% | [5] 1.25% | [6] 4.6%

O=C(/C=C/C(=O)c1ccc(O)cc1)Oc1ccccc1
inactive: [1] 33.1% | [2] -3.75% | [3] 1.1% | [4] -15.3% | [5] 12.9% | [6] 18.1%

Cc1cn(C2CC(OS(C)(=O)=O)C(COC(c3ccccc3)(c3ccccc3)c3ccccc3)O2)c(=O)[nH]c1=O (stereo not given)
inactive: [1] 30.9% | [2] 1.95% | [3] 16.6% | [4] -15.2% | [5] -0.9% | [6] 15.3%

CS(=O)CC(Nc1ccccc1)c1ccccc1 (stereo not given)
inactive: [1] -3.75% | [2] -12.8% | [3] -10.6% | [4] 2% | [5] -25.6% | [6] -3.45%

O=c1[nH]cnc2c(C3OC(CO)C(O)C3O)[nH]nc12 (stereo not given)
inactive: [1] -5.2% | [2] -34.7% | [3] -15.8% | [4] 3.3% | [5] -16.8% | [6] -0.45%

CCOP(=O)(Cc1c(C)cc(Br)c2ccccc12)OCC
inactive: [1] -2.85% | [2] -13.8% | [3] -0.95% | [4] -32.2% | [5] 5.45% | [6] -9.35%

O=C1C(Cc2ccccc2)C(=O)N2c3ccccc3C=CC2N1c1ccccc1 (stereo not given)
inactive: [1] 13.2% | [2] 13.7% | [3] 4.6% | [4] 0.55% | [5] -10% | [6] 8.45%

CC(C(=O)c1ccncc1)c1ccccn1 (stereo not given)
inactive: [1] 1.85% | [2] 6.65% | [3] -25.4% | [4] -18.9% | [5] -12.9% | [6] 3.5%

CCNC1=C(Cl)C(=O)c2ccccc2C1=O
inactive: [1] -11.9% | [2] -9.8% | [3] 12.2% | [4] -21.4% | [5] 8.7% | [6] 14.9%

C=C(C)Cc1cc(C(CC)C(CC)c2ccc(O)c(CC(=C)C)c2)ccc1O (stereo not given)
inactive: [1] 18.6% | [2] 20.4% | [3] 47.2% | [4] 34.3% | [5] 6.25% | [6] 46%

O=C(N=Nc1c(O)[nH]c2c(Cl)cc(Cl)cc12)c1ccccc1O
inactive: [1] -1.1% | [2] -0.55% | [3] -9.5% | [4] 12.5% | [5] -8.95% | [6] 3.85%

O=C(O)CSc1ccccc1
inactive: [1] 39.5% | [2] 18.4% | [3] 17.8% | [4] 13.3% | [5] 20.6% | [6] 0.15%

N#CNC(N)=Nc1ccc(Cl)cc1
inactive: [1] 5.35% | [2] 7.5% | [3] -27.9% | [4] 19.6% | [5] -19.6% | [6] -17.4%

NC(=O)CC(Nc1ncc2c(n1)-c1ccccc1OC2)C(=O)O (stereo not given)
inactive: [1] 37.6% | [2] -16.4% | [3] -10.5% | [4] 9.95% | [5] -45.8% | [6] -53.8%

CCOC(=O)CCC(NC(=O)c1ccc(NC)c([N+](=O)[O-])c1)C(=O)OCC (stereo not given)
inactive: [1] 58.9% | [2] -1.9% | [3] 11.4% | [4] 18.8% | [5] 4% | [6] 0.8%

CCCCCCCCNC(=O)c1ccccc1C(=O)O
inactive: [1] 1.6% | [2] 14.9% | [3] 51.2% | [4] -32.8% | [5] 44.6% | [6] 13.4%

Cc1ccc(NC(=O)CCCC(=O)CC(=O)c2ccc(Br)cc2)cc1
inactive: [1] -0.4% | [2] -14.9% | [3] -40.4% | [4] -26.2% | [5] -12.2% | [6] -24.6%

Clc1ccc2c(c1)Cc1ccccc1-2
inactive: [1] 38.6% | [2] -6.95% | [3] 34.1% | [4] 7.5% | [5] 51.6% | [6] 22.2%

COC1OC(COC(=O)c2ccccc2)C(OC(=O)c2ccccc2)C(OC(=O)c2ccccc2)C1OC(=O)c1ccccc1 (stereo not given)
inactive: [1] -1.3% | [2] -30.8% | [3] -13.6% | [4] -9.4% | [5] -29.8% | [6] -14.8%

O=C1N2Cc3c4ccc5c3CN3C(=O)N6Cc7c(ccc(c7CN1C6(c1ccccc1)C23c1ccccc1)OCCOCCOc1cc(Br)c(Br)cc1OCCOCCO4)OCCOCCOc1cc(Br)c(Br)cc1OCCOCCO5 (stereo not given)
inactive: [1] -4.95% | [2] 8.95% | [3] -3.45% | [4] 18.1% | [5] -1.8% | [6] -16.4%

CCNC(=O)NC(=O)C(C)(C)Oc1ccc(Cl)cc1
inactive: [1] -8.4% | [2] 10.4% | [3] 7.4% | [4] 12.5% | [5] 12.4% | [6] 18.8%

Cc1cc2c(-c3ccc(Cl)cc3)oc(-c3ccc(Cl)cc3)c2cc1C
inactive: [1] -7.35% | [2] 15.8% | [3] -6.35% | [4] 2.85% | [5] -15.4% | [6] -9.5%

CCCCC(CC)CCC(O)CC(C)C (stereo not given)
inactive: [1] -10.2% | [2] -11.3% | [3] 14.6% | [4] 10.8% | [5] 13.8% | [6] 5.25%

O=C(O)[C@@H]1CCC(=O)N1C(c1ccc2c(c1)OCO2)c1ccc2c(c1)OCO2
inactive: [1] -52.2% | [2] -18.1% | [3] -31.1% | [4] 4.35% | [5] -15.1% | [6] -24.4%

O=[N+]([O-])c1cc2c(cc1Cl)C1C(C3C2C2(Cl)C(Cl)=C(Cl)C3(Cl)C2(Cl)Cl)C2(Cl)C(Cl)=C(Cl)C1(Cl)C2(Cl)Cl (stereo not given)
inactive: [1] 24.4% | [2] 9.6% | [3] 30.2% | [4] 24.2% | [5] 20.6% | [6] 18%

O=S(=O)([O-])[O-].O=c1[nH]cnc2nc[n-]c12.[OH3+].[OH3+].[Zn+2]
inactive: [1] -26.8% | [2] -29.2% | [3] -20.6% | [4] -7.9% | [5] -30.9% | [6] -36.2%

CN(C(=O)C12C3C4C5C3C1(C(=O)O)C5C42)C(C)(C)C (stereo not given)
inactive: [1] 35.4% | [2] 12.2% | [3] 0.85% | [4] 18.8% | [5] 28.1% | [6] 25.9%

COc1ccc(N2C(=O)C3c4[nH]c5ccccc5c4C4CCC(C(C)(C)C)CC4C3C2=O)cc1OC (stereo not given)
inactive: [1] 46.8% | [2] 18.4% | [3] 14.8% | [4] -3.4% | [5] 44.2% | [6] 38.1%

N#CC(c1ccc(O)cc1)N1CCN(C(C#N)c2ccc(O)cc2)CC1 (stereo not given)
inactive: [1] -1.5% | [2] 1% | [3] -33.2% | [4] -26.8% | [5] -25.2% | [6] -43.4%

CC1(C)OC2OC(C3CC3)C(OCc3ccccc3)C2O1 (stereo not given)
inactive: [1] -4.35% | [2] -1.05% | [3] -7.55% | [4] -16% | [5] -10.7% | [6] -6.5%

OCc1ccccc1CO
inactive: [1] -19.6% | [2] -15% | [3] -9.25% | [4] 13.3% | [5] -3.75% | [6] 3.15%

O=C(NC(Cc1ccccc1)C(=O)N1CCCC1C(=O)O)OCc1ccccc1 (stereo not drawn) (Cbz-Phe-Pro-OH; configuration not given here)
inactive: [1] 7.75% | [2] 2.55% | [3] -7.05% | [4] -13.9% | [5] -1.75% | [6] 5.05%

O=C(OCC1CCCO1)c1ccccc1 (stereo not given)
inactive: [1] 8.4% | [2] 13.2% | [3] -15.3% | [4] -18.4% | [5] -8.75% | [6] -11%

COC1=C(OCc2ccccc2)C(=O)OC1C(O)CO (stereo not given)
inactive: [1] -3.1% | [2] 11.4% | [3] 0.5% | [4] -1.3% | [5] -7.55% | [6] -12%

CC1=CC(C)(C)N=C2SC(=O)c3nc4ccccc4c(=O)n3N12
inactive: [1] 10.7% | [2] 2.35% | [3] 13.8% | [4] -11.3% | [5] 15.1% | [6] 16.6%

CCOc1c(/C=C\c2cc(/C=C/c3cccc(OC)c3OCC)c([N+](=O)[O-])cc2[N+](=O)[O-])cccc1OC
inactive: [1] 16.4% | [2] -13.7% | [3] 1.75% | [4] -36.6% | [5] -4.45% | [6] 9.55%

O=C(NC(CCS(=O)(=O)n1ccnc1)C(=O)OCc1ccccc1)OCc1ccccc1 (stereo not given)
inactive: [1] 12.7% | [2] -4.95% | [3] -18.2% | [4] 11.2% | [5] -4.7% | [6] 1.6%

Cc1sc2ccnc(C)c2c1S(=O)(=O)O
inactive: [1] 5.3% | [2] 9.95% | [3] -9.95% | [4] -3.5% | [5] 15.2% | [6] -12.4%

CC(c1ccccc1O)C1CCCCC1N=O (stereo not given)
inactive: [1] -0.15% | [2] 3% | [3] 16.1% | [4] -48.5% | [5] 15.2% | [6] -4.15%

C=C1C(=O)[C@@]23CC1C(O)[C@@H](OC(C)=O)[C@@H]2C1(C)C(OC(C)=O)C[C@@H](OC(C)=O)C(C)(C)[C@@H]1C[C@H]3OC(C)=O (stereo not given in full)
inactive: [1] 16.1% | [2] 11.9% | [3] 14% | [4] 22.4% | [5] 2.05% | [6] 0.15%
